Inconclusive results are not listed. A call without a number means that no potency is given here. Calls of active or inactive are those of the source. The call rests on the fitted dose curve; in most records, active means well fitted inhibition curve with a large enough effect; inconclusive means small, poorly fitted or top-dose-only effect; inactive means flat fitted curve, though single readings scatter.
Assays:
Test in all cases: qHTS profiling for inhibitors of Plasmodium falciparum proliferation (AID 504749); further: nearly all actives have a fitted effect of over 60% in size
Conditions in all cases: P. falciparum in erythrocytes, SYBR Green DNA, 72 h; series mostly up to 28.7 µM
CP297 = test system: CP297
Procedure, shortened: (§1)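 Quantitative HTS: compounds pinned into medium, infected erythrocytes added (0.3% parasitemia, 2.5% hematocrit), 72 h culture at 37 C under 5% CO2. Saponin/Triton lysis with SYBR Green I, overnight RT, then fluorescence read.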

CP325 = test system: CP325
Procedure, shortened: as §1

DFO2036 = test system: DFO2036
Procedure, shortened: as §1

DIV14 = test system: DIV14
Procedure, shortened: as §1

DIV17 = test system: DIV17
Procedure, shortened: as §1

DIV30 = test system: DIV30
Procedure, shortened: as §1

ECU = test system: ECU
Procedure, shortened: as §1

GB4 = test system: GB4
Procedure, shortened: as §1

HB3 = test system: HB3
Procedure, shortened: as §1

ICS = test system: ICS
Procedure, shortened: as §1

CP268 = test system: CP268
Procedure, shortened: as §1

CP269 = test system: CP269
Procedure, shortened: as §1

CP286 = test system: CP286
Procedure, shortened: as §1

CP291 = test system: CP291
Procedure, shortened: as §1

CP305 = test system: CP305
Procedure, shortened: as §1

CP315 = test system: CP315
Procedure, shortened: as §1

CP329 = test system: CP329
Procedure, shortened: as §1

CP335 = test system: CP335
Procedure, shortened: as §1

Dd2 = test system: Dd2
Procedure, shortened: as §1

FAB9 = test system: FAB9
Procedure, shortened: as §1
Potency means the concentration at half of the fitted maximal effect.

| Structure (SMILES) | Potency (CP297) | Potency (CP325) | Potency (DFO2036) | Potency (DIV14) | Potency (DIV17) | Potency (DIV30) | Potency (ECU) | Potency (GB4) | Potency (HB3) | Potency (ICS) | Potency (CP268) | Potency (CP269) | Potency (CP286) | Potency (CP291) | Potency (CP305) | Potency (CP315) | Potency (CP329) | Potency (CP335) | Potency (Dd2) | outcome (FAB9) |
| --- | --- | --- | --- | --- | --- | --- | --- | --- | --- | --- | --- | --- | --- | --- | --- | --- | --- | --- | --- | --- |
| Clc1ccc(COC(Cn2ccnc2)c2ccc(Cl)cc2Cl)c(Cl)c1 (stereo not given) | 4.05 µM (active) | 5.1 µM (active) | 3.16 µM (active) | 2.28 µM (active) | 3.61 µM (active) | 5.73 µM (active) | 1.26 µM (active) | 5.1 µM (active) | 3.55 µM (active) | 1 µM (active) | – | – | – | – | – | – | – | – | – | – |
| N#Cc1c(N(CC(=O)O)CC(=O)O)sc(C(=O)O)c1CC(=O)O | inactive | inactive | inactive | inactive | inactive | inactive | inactive | inactive | inactive | inactive | inactive | inactive | inactive | inactive | inactive | inactive | inactive | inactive | inactive | inactive |
| COc1cc2c(cc1OC)CC(=O)N(CCCN(C)C[C@H]1Cc3cc(OC)c(OC)cc31)CC2 | inactive | inactive | inactive | – | – | – | inactive | inactive | inactive | – | inactive | inactive | inactive | inactive | inactive | inactive | inactive | inactive | inactive | inactive |
| C=C1c2cccc(O)c2C(O)=C2C(=O)[C@@]3(O)C(O)=C(C(N)=O)C(=O)[C@@H](N(C)C)[C@@H]3[C@@H](O)[C@H]12 | inactive | inactive | inactive | inactive | inactive | inactive | inactive | inactive | – | – | inactive | inactive | – | inactive | inactive | inactive | inactive | – | 1.78 µM (active) | inactive |
| CS(=O)(=O)c1ccc(C2=C(c3ccccc3)C(=O)OC2)cc1 | inactive | inactive | inactive | inactive | inactive | inactive | inactive | inactive | inactive | inactive | inactive | inactive | inactive | inactive | inactive | inactive | inactive | inactive | inactive | inactive |
| N#CC(c1ccc(Cl)cc1)c1c(Cl)cc(-n2ncc(=O)[nH]c2=O)cc1Cl (stereo not given) | inactive | inactive | inactive | – | – | inactive | inactive | inactive | inactive | – | inactive | inactive | inactive | inactive | inactive | inactive | inactive | inactive | inactive | inactive |
| CN1CCN2c3ncccc3Cc3ccccc3C2C1 (stereo not given) | inactive | inactive | inactive | – | – | inactive | inactive | – | inactive | 11.2 µM (active) | inactive | inactive | inactive | – | inactive | inactive | inactive | – | – | inactive |
| COc1ccnc(CS(=O)c2nc3ccc(OC(F)F)cc3[nH]2)c1OC (stereo not given) | inactive | inactive | inactive | inactive | inactive | – | inactive | inactive | inactive | inactive | inactive | inactive | inactive | inactive | inactive | inactive | inactive | inactive | inactive | inactive |
| O=C(O)c1nc(=O)[nH]c(=O)[nH]1 | inactive | inactive | inactive | inactive | inactive | inactive | inactive | inactive | inactive | inactive | inactive | inactive | inactive | inactive | inactive | – | inactive | – | inactive | inactive |
| Cc1cc2nc3c(=O)[nH]c(=O)nc-3n(CC(O)C(O)C(O)CO)c2cc1C (stereo not given) | inactive | inactive | inactive | – | – | inactive | inactive | – | inactive | inactive | inactive | inactive | inactive | inactive | inactive | inactive | inactive | inactive | inactive | inactive |
| NS(=O)(=O)c1cc(Cl)c(Cl)c(S(N)(=O)=O)c1 | inactive | inactive | inactive | inactive | inactive | inactive | inactive | inactive | inactive | inactive | inactive | inactive | inactive | inactive | inactive | inactive | inactive | inactive | inactive | inactive |
| Fc1ccc(C(c2ccc(F)cc2)N2CCN(CC=Cc3ccccc3)CC2)cc1 | – | – | – | 12 µM (active) | 13.5 µM (active) | 16.9 µM (active) | – | 16.9 µM (active) | – | – | – | – | – | – | 13.5 µM (active) | – | – | 15.1 µM (active) | – | – |
| O=C1C(CCC(O)c2ccc(F)cc2)C(c2ccc(O)cc2)N1c1ccc(F)cc1 (stereo not given) | inactive | inactive | inactive | inactive | inactive | inactive | inactive | inactive | inactive | inactive | inactive | inactive | inactive | inactive | inactive | inactive | inactive | inactive | inactive | inactive |
| CN1CC(=O)N2C(Cc3c([nH]c4ccccc34)[C@H]2c2ccc3c(c2)OCO3)C1=O (stereo not given in full) | inactive | inactive | inactive | – | – | inactive | inactive | inactive | inactive | – | inactive | inactive | inactive | inactive | inactive | inactive | inactive | inactive | inactive | inactive |
| CC(C)CN(C[C@@H](O)[C@H](Cc1ccccc1)NC(=O)O[C@H]1CO[C@H]2OCC[C@H]21)S(=O)(=O)c1ccc(N)cc1 | inactive | inactive | inactive | – | – | – | inactive | inactive | inactive | – | inactive | inactive | inactive | inactive | inactive | inactive | inactive | inactive | inactive | inactive |
| COc1c(C)c2c(c(O)c1CC=C(C)CCC(=O)OCCN1CCOCC1)C(=O)OC2 | 12 µM (active) | 10.7 µM (active) | 10 µM (active) | 13.5 µM (active) | 15.1 µM (active) | 12 µM (active) | 10 µM (active) | 6.75 µM (active) | – | 7.94 µM (active) | 12 µM (active) | 8.49 µM (active) | 7.08 µM (active) | 8.49 µM (active) | 10.7 µM (active) | 13.5 µM (active) | 7.57 µM (active) | 8.49 µM (active) | 11.2 µM (active) | inactive |

— PubChem BioAssay (NCATS)
